Assay results as given in PubChem BioAssay (NCI).
Compounds without any hit were thinned out: in the full panel of roughly 83,000, 20% have a hit.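 Single-concentration screen, 48 h exposure, 96-well plates. Endpoint: percent growth. Below 10 = active.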 Calls of active or inactive are those of the source.

What follows are compounds tested on SNB-19 CNS (assay: NCI-60 one-dose screen, 48 h (100 = growth as untreated, 0 = no growth, -100 = all killed)). Details: 10 µM unless noted.
Description: Growth inhibition of the SNB-19 human tumor cell line is measured as a screen for anti-cancer activity. Cells are grown in 96 well plates and exposed to the test compound for 48 hours. Compounds are tested at a single concentration, which is 10^-5 M for most compounds. The reported endpoint is percent growth (GI% or GIPRCNT), where numbers from 0 - 100% represent growth inhibition, and numbers from -100% - 0 represent cell death. For example, a value of 40 represents 60% growth inhibition. A value of 0 means no net growth occurred over the course of the experiment. A value of -40 indicates 40% of cells at the beginning of the experiment died by the end of the experiment. A value of -100 means all cells are dead at the end of the experiment.
NCI-60 Human Tumor Cell Lines Screen was performed using the standard one-dose NCI protocol, which is described in more detail at https://dtp.cancer.gov/discovery_development/nci-60/default.htm.
Compounds with GIPRCNT values below 10 were considered active. Activity score was based on GIPRCNT using the following formula: […]
Score is 0 for GIPRCNT values of 100 or above, 50 for GIPRCNT values of 0, and 100 for GIPRCNT values of -100.

Row | SMILES | growth
1 | NS(=O)(=O)c1cc(Br)c2c(c1)S(=O)(=O)NCN2 | 112% (inactive)
2 | COc1ccc(NC(=O)c2ccc3c(c2)nc(-c2ccc(Cl)cc2)n3-c2cc(C(C)(C)C)[nH]n2)cc1 | 82.6% (inactive)
3 | Cc1cc(NS(=O)(=O)c2ccc(NC(=O)COc3ccc(-c4cc5ccccc5[nH]4)cc3)cc2)no1 | 29.6% (inactive)
4 | O=C1NC(=O)C(CSc2ccccc2)(c2ccccc2)N1 (stereo not given) | 113% (inactive)
5 | COC1(OC)C2(Cl)C=C(c3ccccc3)C1(Cl)C(Cl)=C2Cl (stereo not given) | 102% (inactive)
6 | COc1ncnc2c1ncn2C/C(Br)=C(\Br)CCl | 89.9% (inactive)
7 | O=C1/C(=C/c2ccc([N+](=O)[O-])cc2)Oc2ccc(O)cc21 | 90.7% (inactive)
8 | C[C@H]1C(=O)C23CCC1C[C@@]21O[C@@H]2C(C)(C)C=CC(=O)C23COC1=O | 100% (inactive)
9 | CC(=O)OC[C@H](O)[C@@]1(O)CC[C@H]2[C@@H]3CCC4=CC(=O)CC[C@]4(C)[C@H]3[C@@H](O)C[C@@]21C | 109% (inactive)
10 | COc1cccc(-c2ccc3c(c2)C2CCN(Cc4ccccc4)C3C2)c1 (stereo not given) | 90.4% (inactive)
11 | COC(=O)c1c2c(c(C)[n+]([O-])c1C)C(=O)C=C(NCc1ccc(F)cc1)C2=O | -66.5% (active)
12 | Cc1nc(-c2ccccc2)cc2c(O)c(C(=O)N/N=C/Cc3ccccc3)[nH]c(=O)c12 | 110% (inactive)
13 | O=C1c2c(c3c4cc(Br)ccc4[nH]c3c3ccc4ccccc4c23)C(=O)N1O | 85.1% (inactive)
14 | O=C1c2cc(S(=O)(=O)O)ccc2C(=O)c2c1cccc2[N+](=O)[O-] | 106% (inactive)
15 | c1ccc(-c2n(Cc3ccc4ccccc4c3)c3ccccc3[n+]2Cc2ccc3ccccc3c2)cc1 | -16.4% (active)
16 | O=C1C(Br)=C(c2ccccc2)C(=O)C(Br)=C1c1ccccc1 | 93.6% (inactive)
17 | Cc1cc(=O)[nH]n1-c1cc(Cl)ccc1N | 112% (inactive)
18 | COc1c(O)c2c3c(c1OC)-c1ccccc1CC3N(S(=O)(=O)c1ccc(C)cc1)CC2 (stereo not given) | 61.6% (inactive)
19 | Cc1nc2cc(Nc3nc(Nc4ccc(F)cc4)nc(N4CCN(C)CC4)n3)ccc2n1Cc1ccccc1 | 44.2% (inactive)
20 | CSc1ccc(OC(C)=O)cc1C | 109% (inactive)

Row | SMILES | growth
21 | CCCCCCCCCCCC(=O)[O][Sn]([CH2]CCC)([CH2]CCC)[CH2]CCC | -95.5% (active)
22 | OB(O)c1ccccc1 | 114% (inactive)
23 | COc1cc(-c2nc3ccccc3o2)cc(CN2CCN(c3ccccc3)CC2)c1O | 82.6% (inactive)
24 | CN1CCN(c2ccc3nc(-c4ccc5nc(-c6ccc(C(F)(F)F)cc6)[nH]c5c4)[nH]c3c2)CC1 | 74.2% (inactive)
25 | CCCCNNC(=O)c1ccc(Br)cc1 | 76.6% (inactive)
26 | Cc1nc2cc(Nc3nc(NCCO)nc(Nc4ccc(F)cc4)n3)ccc2n1Cc1ccccc1 | 100% (inactive)
27 | O=C(c1ccc2ncc(-c3nc(NC4CC4)ncc3F)n2c1)N1CCOCC1 | 45.8% (inactive)
28 | CSc1nnc(-c2sc3nnc(-c4ccccc4)c(-c4ccccc4)c3c2O)o1 | 66.4% (inactive)
29 | COc1ccc(/C=C2\SC(=O)N(CN3CCN(c4cc5c(cc4F)c(=O)c(C(=O)O)cn5C4CC4)CC3)C2=O)cc1 | 100% (inactive)
30 | COc1cc2cc(Oc3ccc(NC(=O)Nc4cccc(C(F)(F)F)c4)cc3)c(C)nc2cc1OCCN1CCCCC1 | -55.1% (active)
31 | COc1cc(Cn2cc(F)c(=O)[nH]c2=O)cc(OC)c1 | 101% [50 µM] (inactive)
32 | CC1CCCCN1S(=O)(=O)c1ccc(CN=C=S)cc1 (stereo not given) | 77.9% (inactive)
33 | N#CCCN1CCN(CCC#N)C1=S | 98.5% (inactive)
34 | Cc1nn(CC(=O)O)c2c1C(=O)CC(C)(C)C2 | 103% (inactive)
35 | O=C(COc1ccc(/C=C2\CSc3ccccc3C2=O)cc1)c1ccc(Cl)cc1 | 92.3% (inactive)
36 | Nc1nc(N)c(C=Nc2ccc(Br)cc2)c(Nc2ccc(Br)cc2)n1 | 99.8% (inactive)
37 | CCCCC(=O)N/N=C/c1cc(I)cc(I)c1O | 62.9% (inactive)
38 | O=C(Nc1ccc(F)cc1)c1ccc(C(=O)Nc2ccc(F)cc2)cc1 | 106% (inactive)
39 | NC(=O)c1cccc(-n2ccc3cc(NC(=O)Nc4ccc(Cl)c(Cl)c4)ccc32)n1 | 86.3% (inactive)
40 | COc1ccc(-c2[nH]ncc2Nc2cc(OC)c(OC)c(OC)c2)cc1 | 34.6% (inactive)
